Shown are actives, neighbours in structure and some others; about 21% of the full set was active somewhere.
Cycloheximide cs: counter-screen hit for Shiga toxin inhibitors, cycloheximide; cell reporter, cycloheximide protein synthesis inhibition counterscreen; max response, %; 12% of 300,000 active; AID 2314; in the data active = max response mostly above about 13%, no sharp cut-off; inactive = mostly below about 14%; note: read at 38.3 µM for the half of the compounds with a filed dose; 0% is about no effect
NS1 function inh: influenza NS1 inhibition | Potency, µM (highest dose often 46.1 µM), without a hit: at the top dose activity, positive = more growth | 0.4% of 270,000 active; calls by dose curve; note: potency is the fitted concentration of half-maximal effect; actives are rising curves; nearly all actives have a fitted effect of over 50% in size
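Recovery from NS1-induced slow growth read by OD600 in budding yeast switched to galactose assay medium (pH 6.0, -URA) at 1:100 dilution. Compound 23 nl per well; the matching strain lacking NS1 serves as control.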
Pf growth 96h: inhibits malaria parasite growth, 96 h | P. falciparum luciferase reporter growth, 96 h | Potency, µM (highest dose often 28.7 µM), without a hit: at the highest dose activity change, negative = inhibition, most hits filed as inhibitors | 6.9% of 320,000 active; note: potency is the fitted concentration of half-maximal effect; % is set by controls: 0 for no effect and ±100 for the full control effect
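Two-generation exposure (96 h) targets delayed-death phenotype. Reporter parasites carrying integrated firefly luciferase, in red cells at 2% hematocrit and 0.05% parasitemia final, kept at 37 C, 5% CO2; luminescence loss indicates inhibition.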
Shiga inhibitor: Shiga toxin inhibition. Vero cells, Shiga toxin protein synthesis inhibition reporter. inhibition, % at 38.7 µM. 9.2% of 290,000 active. AID 2315; in the data active = inhibition mostly above about 28%, no sharp cut-off; inactive = mostly below about 43%; note: 0% is about no effect
Pf growth 48h: P. falciparum growth inhibition at 48 hours (one generation) | P. falciparum luciferase growth in erythrocytes, 48 h | Potency, µM (titrated, usually from 28.7 µM), without a hit: top-dose activity change, negative = inhibition, most hits filed as inhibitors | 5.9% of 310,000 active | AID 504832; note: potency is the fitted concentration of half-maximal effect; % is set by controls: 0 for no effect and ±100 for the full control effect
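Read-out is firefly luciferase luminescence from an integrated reporter in P. falciparum, so falling signal marks reduced parasite growth. Infected erythrocytes were at 2% hematocrit and 0.1% parasitemia (final) in Albumax-supplemented RPMI 1640.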
* = called active by the depositor; ? = inconclusive; nt = no result shown; + = active, no number. Unless noted, calls come from the whole dose curve; as a rule, active = well fitted inhibition curve with a large enough effect; inconclusive = small, poorly fitted or top-dose-only effect, or another doubt; inactive = no such curve, though single readings can be large or run the other way.

SMILES	Cycloheximide cs	NS1 function inh	Pf growth 96h	Shiga inhibitor	Pf growth 48h
COc1cc(/C=C(\C#N)c2nc3ccccc3[nH]2)cc(Br)c1OCc1ccccc1	12*	-3%	-15%	15	2.9µM*
Cc1csc(=O)n1CC(=O)OCC(=O)NNC(=O)c1ccc(Cl)cc1	nt	nt	17%	nt	34%
O=C(CCCC(=O)OCC(Cl)=C(Cl)Cl)Nc1ccc(F)cc1	1	-22%	-4%	-2	21%
Cc1cc(CNC(=O)c2cccnc2Cl)c2ccccc2n1	-5	nt	27%	31	25%
Cc1cc(C)n(C(=O)COc2ccccc2[N+](=O)[O-])n1	11	-1%	21%	15	?
CC(C)c1nc(SCC(=O)NCc2ccccc2)n[nH]1	-4	4%	?	1	-2%
Oc1ccc(-c2nc3ccccn3c2NCc2ccc3c(c2)OCO3)cc1	25*	-19%	?	15	-7%
Cc1ccc(N(C(=O)Cn2nnc(-c3ccccc3)n2)C(C(=O)NC2CCCCC2)c2ccccn2)cc1C (configuration not stated)	-1	12%	96%	-10	?
CC1(C)CC(=O)C(C=NCCN2CCN(C(=S)Nc3ccc(F)cc3)CC2)=C(O)C1	-5	-4%	?	-18	?
N#C/C(=C\c1ccccc1)C(=O)Nc1ccccn1	-3	-1%	17%	-3	26%
CN(C)S(=O)(=O)c1cc(S(=O)(=O)N(C)C)c(Cl)cc1N	7	-4%	?	-3	15%
CCCC(=O)Nc1cccc(-c2nc3ccccc3o2)c1	26*	4%	nt	33	42%
Cc1ccc(-c2nc3ccccc3[nH]2)cc1NC(=O)c1sc2cc(Cl)ccc2c1Cl	20*	-23%	?	54	3.3µM*
Cc1nn(-c2ccc(F)cc2)c2nc(N)c(C#N)c(-c3ccc(O)c(O)c3)c12	6	4%	10µM*	-21	10µM*
COc1ccc(OC)c(NC(=O)C2COc3ccccc3O2)c1 (configuration not stated)	10	-71%	?	3	?
CN(C(=S)NC(=O)C1(C)CC1(Cl)Cl)c1ccccc1 (configuration not stated)	-1	-4%	?	-13	nt
CCc1ccccc1Nc1nc(N)nc(COC(=O)CCS(=O)(=O)c2ccccc2)n1	nt	nt	12%	nt	2%
CSc1ccccc1C(=O)C1CCCN(C(=O)c2cc(C(C)C)no2)C1 (configuration not stated)	-1	-56%	-8%	27	-1%
COc1ccc(C2=[N+](C)CCn3cccc32)c(OC)c1	-2	-2%	1µM*	9	2.1µM*
CCOc1ccc(C(=O)Nc2nnc(SCC(=O)NCC3CCCO3)s2)cc1 (configuration not stated)	38*	2%	29%	48	-18%
CCOC(=O)CNS(=O)(=O)c1ccc(F)cc1Br	-5	nt	nt	2	nt
Nc1nc(COc2ccc(F)cc2)nc(N2CCCCC2)n1	19*	nt	22%	-10	22%
Cc1nc(-c2ccc(S(=O)(=O)Nc3cc(S(=O)(=O)N(C)C)ccc3C)s2)cs1	1	-4%	43%	-5	?
CCCCN1CCc2c([nH]c3ccc(C)cc23)C1=O	70*	1%	101%	132*	161%
COc1ccc2[nH]cc(C(=O)CNc3nc(C)cs3)c2c1	36*	-14%	36%	141*	1.7µM*
SMILES	Cycloheximide cs	NS1 function inh	Pf growth 96h	Shiga inhibitor	Pf growth 48h
Cc1ccc2c(c1)C(c1ccc(F)cc1)N(C(=O)c1ccccc1Br)CC(=O)N2 (configuration not stated)	-3	2%	0%	-1	nt
c1ccc(OCc2nc(-c3ccccc3)no2)cc1	58*	-5%	nt	100*	141%
COc1ccc(NCc2ccc([N+](=O)[O-])s2)cc1	21*	-29%	5%	31	?
COc1cc2c(ccc3cc(OC)c(OC)c(O)c32)cc1O	-5	0%	4%	4	?
Cc1ccccc1CNC(=O)c1ccc(CSCc2ccccc2)cc1	1	-5%	6.6µM*	3	?
CC(=O)OC(C)(C)/C=C/C(=O)C(C)(O)C1[C@H](O)C[C@@]2(C)C3CC=C4C(CC[C@@H](O)C4(C)C)[C@]3(CO)C(=O)C[C@]12C (some centres not stated)	-6	3%	1.7µM*	-9	10µM*
CC(C)C[C@H](NC(=O)c1nc[nH]c1C(=O)NCCCCCNC(=O)OC(C)(C)C)C(=O)OCc1ccccc1	7	25%	9.3µM*	-9	?
O=C(Nc1ccc2c(c1)OC1(CCCC1)O2)C1CC1	17*	-89%	20%	42	?
Cc1ccc(SCc2nc(-c3ccccc3)no2)cc1	28*	0%	2%	12	18%
COc1cccc(N(C(=O)c2ccco2)C(C(=O)NC2CCCC2)c2ccc(N3CCOCC3)cc2)c1 (configuration not stated)	-1	3%	18%	-7	?
O=[N+]([O-])c1ccc(CNc2ccc(Cl)cc2)s1	13*	-59%	?	28	-22%
Cc1ccc(CN2CCC(c3nc4ccc(Cl)cc4[nH]3)CC2)cc1	-4	0%	?	-9	8.3µM*
CC1CCCCC1NC(=O)CCn1ccc2cc(S(=O)(=O)N3CCCC3)ccc21 (configuration not stated)	1	11%	?	12	?
CC(C)c1nc(NCc2ccccc2)c(C#N)c2c1CCCC2	3	6%	?	-12	?
COc1cc(N=Nc2cccc(S(N)(=O)=O)c2)c2ccccc2c1N	12	-3%	2.9µM*	61	4.1µM*
CCc1ccccc1NC(=O)N[C@@H](C)C(=O)O	-3	7%	9.3µM*	71	7%
COc1cccc(-c2ncc3ccccc3c2COC(=O)c2ccc(C(F)(F)F)cc2)c1	nt	nt	2.9µM*	nt	?
Cc1cc2cc(CN(CCCO)S(=O)(=O)c3cccc4nsnc34)c(=O)[nH]c2cc1C	1	-6%	-6%	-2	9.3µM*
CC(C)=CC(=O)Nc1ccccc1C(N)=O	2	-4%	-23%	-8	11%
Cc1cc(NC(=O)CSc2nc3c(c(=O)n2Cc2ccccc2)SC(C)C3)no1 (configuration not stated)	-5	-6%	1.5µM*	15	1.9µM*
Cc1nc(CS(=O)(=O)c2ccccn2)sc1C(=O)NNC(=O)c1ccccc1	-2	2%	19%	17	6%
Cc1cc2[nH]c(=O)c(=O)[nH]c2cc1S(=O)(=O)NC1CCCCC1C (configuration not stated)	-2	15%	4.7µM*	-4	-1%
O=C(CCCc1nc2ccccc2s1)N1CCN(c2ccccc2F)CC1	-1	-5%	2%	-10	15%
COc1ccc(-c2nnc(SCC(=O)Nc3cc(S(=O)(=O)N4CCCCC4)ccc3Cl)n2N)cc1	-3	?	?	-4	?
